FMDV antiviral: foot and mouth disease virus antiviral activity. FMDV antiviral cell-based qHTS. Potency, µM (series often up to 57.9 µM), for the others: at the top dose activity change, negative = inhibition, actives largely listed as inhibitors. 1.2% of 410,000 active. AID 1159524; calls by dose curve; tested in HEK293T cells; note: read-out not given here; potency is the fitted concentration of half-maximal effect; nearly all actives have a fitted effect of over 45% in size
AmpC inh no detg: blocks E. coli AmpC beta-lactamase in detergent-free assay | AmpC nitrocefin hydrolysis, absorbance 480 nm, 0.0001% Triton | Potency, µM (series often up to 57.1 µM), for the others: at the highest dose activity change, negative = inhibition, actives largely listed as inhibitors | 0.52% of 330,000 active | AID 485341;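 note: potency is the fitted concentration of half-maximal effect; plate controls were no compound for no effect and no enzyme for full effect; nearly all actives have a fitted effect of over 20% in size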
Target sequence (P00811 whole entry, looked up): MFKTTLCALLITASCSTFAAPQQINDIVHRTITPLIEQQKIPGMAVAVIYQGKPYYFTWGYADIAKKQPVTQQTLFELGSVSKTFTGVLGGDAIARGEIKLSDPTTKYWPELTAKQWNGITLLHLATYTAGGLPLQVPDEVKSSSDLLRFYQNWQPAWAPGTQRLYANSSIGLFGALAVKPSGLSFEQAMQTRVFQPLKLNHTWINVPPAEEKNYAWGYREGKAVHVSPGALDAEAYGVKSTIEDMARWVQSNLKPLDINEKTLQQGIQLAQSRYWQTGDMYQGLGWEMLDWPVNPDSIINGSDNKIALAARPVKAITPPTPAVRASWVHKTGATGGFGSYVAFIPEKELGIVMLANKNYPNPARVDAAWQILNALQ
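20 mM phosphate pH 7.0 + 0.01% (detergent screen) or 0.0001% Triton X-100; 5.3 nM AmpC reagent; cpd preinc 15 min RT; nitrocefin (800 uM stock) to start; A480 q20 s × 4 min; Activity was normalised to no-enzyme and no-compound control wells.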
HCMV antiviral: human cytomegalovirus inhibition | activity change, negative = inhibition, % at 57.5 µM | AID 1259415 | HFF cells, HCMV-luciferase reporter, 72 h; stronger effect = lower value | 4.5% of 410,000 active; in the data active = activity change below about -60%; inconclusive = no clear call, values can overlap the other calls; inactive = above about -39%
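Compounds were evaluated in HFFs infected with an HCMV luciferase reporter virus (MOI 1 PFU/cell). Luciferase in lysates collected 72 h post infection served as the replication measure.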
HCV inh: blocks hepatitis C virus | Huh7.5.1 HCVcc-Cre infection, luciferase reporter, 44 h | Potency, µM (highest dose often 41.8 µM), without a hit: at the highest dose activity change, negative = inhibition, most hits filed as inhibitors | 3.4% of 340,000 active | AID 651820; note: potency is the fitted concentration of half-maximal effect
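Antiviral activity was scored by luciferase reporter output from cells infected with HCVcc-Cre (~0.5 moi) in presence of compound, 44 h infection period, cells seeded 1,000/well 4 h prior.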
AmpC inh detg: inhibitors of E. coli AmpC beta-lactamase with detergent. P00811. AmpC hydrolysis of nitrocefin, absorbance 480 nm, 0.01% Triton. Potency, µM (top dose mostly 114 µM), for the others: at the highest dose activity change, negative = inhibition, actives largely listed as inhibitors. 0.041% of 370,000 active;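 note: potency is the fitted concentration of half-maximal effect; 0% = no-compound wells and -100% = no-enzyme wells; nearly all actives have a fitted effect of over 25% in size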
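AmpC (5.3 nM in the dispensed reagent) in 20 mM phosphate pH 7.0 with 0.01% (detergent screen) or 0.0001% Triton X-100 was preincubated with compounds for 15 min at room temperature. Nitrocefin was then added from an 800 uM solution, and hydrolysis was followed at 480 nm.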
* marks the source's active call; other numbers are inactive results; ? = inconclusive; · = no result given; [ ] = dose if it differs, or a comment. A selection: hits, their analogues and other compounds. The true share with any hit is near 7.3%. Unless noted, calls come from the whole dose curve; as a rule, active = well fitted curve in the direction sought with a large enough effect; inconclusive = small, poorly fitted or top-dose-only effect, or another doubt; inactive = no such curve, though single readings can be large; an effect the other way counts as inactive or inconclusive. Unless noted, % is set by controls: 0 for no effect and ±100 for the full control effect.

SMILES	FMDV antiviral	AmpC inh no detg	HCMV antiviral	HCV inh	AmpC inh detg
CCn1c2ccccc2c2cc(NC(=O)COC(=O)Cc3cn4ccsc4n3)ccc21	-12%	-16%	16	5.6µM*	-10%
CC(C)(C)OC(=O)NC1CNNC1=O (centres undefined)	8%	-6%	-8	2%	-5%
CCOC(=O)[C@]12Cc3ccccc3[C@H]1N(C(C)C)C(=O)c1cc(OC)ccc12	28µM*	·	-97*	·	·
CCNc1c([N+](=O)[O-])c(=O)n(CC)c2ccccc12	24%	-5%	-17	4%	3%
O=C1CN(C(=O)c2c(F)cccc2Cl)C(c2ccc(F)cc2)c2cc(Br)ccc2N1 (centres undefined)	-5%	·	-37	·	9%
CCOc1ccc(NC(=O)CN(C)C(=O)CSCc2c(C)noc2C)cc1OCC	-24%	-4%	-9	?	?
CCOc1ccccc1NC(=O)Cn1nnc2sc3c(c2c1=O)CCC(C(C)(C)C)C3 (centres undefined)	-5%	·	-7	·	14%
COC(=O)c1ccccc1-c1cc(C)cc2c1OC(CNC(=O)C1CCCO1)C2 (centres undefined)	-2%	·	·	·	·
CC(=O)Nc1ccc(OCc2cc(=O)n3ccccc3n2)cc1	29%	·	35	·	25%
COCOCCn1cc(CN2CCS(=O)(=O)N(Cc3ccc(-c4ccc(Cl)c(Cl)c4)cc3)C(C(C)C)C2=O)nn1 (centres undefined)	?	·	-25	·	·
O=C1/C(=C\c2ccccc2)C[C@@]2(O)[C@H]3Cc4ccc(O)c5c4[C@@]2(CCN3CC2CC2)[C@@H]1O5	22µM*	·	·	·	·
NC(=O)CCCn1c(C(=O)c2cc(Cl)c(N)c(Cl)c2)c2ccc([N+](=O)[O-])cc2[n+]1[O-]	?	4%	-13	11µM*	-14%
COc1ccccc1NOC(=O)CCOc1ccccc1	36%	·	-32	8%	·
O=C(NC1CCCCCC1)c1cccs1	37%	3%	58	10%	-2%
CCc1ccc(NC(=O)CSc2nc3c([nH]c4ccccc43)c(=O)n2C)cc1	22%	·	55	·	4%
COC(=O)C1=C(CS(=O)(=O)c2cc(Cl)ccc2OC)NC(=O)NC1c1ccccc1 (centres undefined)	5%	·	-15	·	-2%
CC(=O)c1cccc(NC(=O)Nc2cccnc2)c1	20%	-16%	-77*	1%	2%
C=CCCC1CN(Cc2ccc(OC)cc2)S(=O)(=O)c2c(Oc3ccc(C)cc3)cccc2O1 (centres undefined)	·	·	-17	·	·
COc1cc2[nH]c3c(N4CCN(c5ccccn5)CC4)ncnc3c2cc1OC	18µM*	49%	·	6.3µM*	0%
COC(=O)c1c(NC(=O)C2CCCCC2)sc2c1CCN(C(C)C)C2	?	51%	-24	-11%	-13%
CCN(CC)S(=O)(=O)c1ccc(NC(=O)CN(c2ccccc2)S(=O)(=O)N(C)C)cc1	-23%	·	-89*	·	20%
CC1=Nc2cc(C(=O)NC(C)C)ccc2Sc2ccc(C)cc21	-18%	·	-77*	·	15%
COc1ccc(C(CNC(=O)c2ccc(-c3cccc(C(F)(F)F)c3)o2)N2CCOCC2)cc1 (centres undefined)	?	239%	19	?	-4%
CC(=O)OC(C(=O)Nc1nncs1)c1ccccc1 (centres undefined)	-19%	·	-37	·	·
Cc1ccc(C)c(NC(=O)c2ccccc2NS(=O)(=O)c2cc([N+](=O)[O-])ccc2C)c1	?	-42%	-87*	8.9µM*	-19%
SMILES	FMDV antiviral	AmpC inh no detg	HCMV antiviral	HCV inh	AmpC inh detg
Cc1ccccc1NC(=S)N1CCN(Cc2ccc3c(c2)OCO3)CC1	?	0%	-28	9%	-13%
COc1cccc2cc(C(=O)CS(=O)(=O)c3ccc(Cl)cc3)c(=O)oc12	0%	16µM*	8	7%	4%
CCS(=O)c1ccccc1C(=O)OCC(=O)Nc1cccc(S(=O)(=O)N2CCCCC2)c1 (centres undefined)	?	33%	-8	10µM*	?
COc1cc(C2CC(=O)N(CC(=O)Nc3ccccc3F)c3ccccc3S2)cc(OC)c1OC (centres undefined)	?	·	-37	·	17%
N#CC1=C2SCN(c3ccccc3)CN2C(=O)CC1c1c(Cl)cccc1Cl (centres undefined)	-23%	28µM*	-2	3%	-17%
CC1(C)Cc2c(c(-c3ccco3)nc3sc4c(NCCCO)ncnc4c23)CO1	?	151%	-65*	?	3%
Cc1ccccc1-c1nc(CN2CCC(C(=O)N3CCC(C(N)=O)CC3)CC2)c(C)o1	-7%	11µM*	14	-1%	?
O=C(NCc1ccccc1)N[C@H]1CC[C@@]23CCCN2C(=O)CCC[C@H]3C1Cc1ccccc1 (some centres undefined)	·	·	1	·	·
Cc1ccc(/C=C2/C(=O)NC(=O)N(CCc3ccc(F)cc3)C2=O)o1	25µM*	-36%	173	18%	-2%
CN(C)CCCOc1ccc(C(C)(C)c2ccccc2)cc1	-15%	73%	-33	11µM*	-2%
Cc1ccc(S(=O)(=O)N2[C@@H](c3cccc(C)c3)C(C(=O)O)=C[C@H]2CC2CCCC2)cc1	3%	-20%	-3	16%[8.37 µM]	·
COC(=O)C[C@H]1C=C[C@H](NC(=O)Nc2ccccc2)[C@@H](CO)O1	3%	·	-4	·	·
COc1ccc(Cl)cc1NC(=O)c1ccc2c(c1)CCN2S(C)(=O)=O	16%	·	?	·	20%
COCCCNC(=O)CSc1nc2cc(S(=O)(=O)N3CCCCC3)ccc2o1	-3%	8%	-21	2%	-10%
O=C1CC2(CCN(C(=O)c3cccc(Cl)c3)CC2)Oc2ccccc21	?	24%	-99*	17%	1%
Cc1cnc(NC(=O)CC(C)c2ccccc2)s1 (centres undefined)	3%	-25%	-68*	?	-4%
COC(=O)C1(O)CC(c2ccccc2)C(C(=O)c2ccccc2)N1c1ccc(Cl)cc1 (centres undefined)	·	·	-18	·	·
O=C(Nc1cccnc1)c1ccco1	·	-23%	-82*	19%	-1%
Cc1nc(NC(=O)CC(C)C)sc1-c1csc(Nc2ccc(Cl)cc2)n1	-21%	-32%	-22	7.1µM*	-4%
CCOC(=O)C1(Cc2cccc(Cl)c2)CCCN(C(=O)c2cccc(C)n2)C1 (centres undefined)	-14%	121%	1	18µM*	-1%
Cc1cc(C)c2c(=O)n(CC(=O)N3CCC(N4CCCCC4)CC3)sc2n1	-8%	20µM*	-30	15%	56µM*
Cc1cc(C(=O)c2ccc(C(C)(C)C)cc2)c(NC(=O)CCl)s1	35µM*	-5%	-65*	?	?
COc1ccc2c(c1)[C@@H](NC(=O)OCc1ccccc1)[C@H](C)[C@@H](c1ccccc1)N2C(=O)Nc1ccc(C(F)(F)F)cc1	·	·	-36	·	·

Compound activity from PubChem BioAssay.
